Inconclusive results are not listed. A call without a number means that no potency is given here. The source made the active and inactive calls. Calls follow the shape of the dose curve; as a rule, active = well fitted curve in the direction sought with a large enough effect; inconclusive = small, poorly fitted or top-dose-only effect, or another doubt; inactive = no such curve, though single readings can be large; an effect the other way counts as inactive or inconclusive. Numbered stars: 1 amine (or outer) side, 2 acyl side, 3 side chain; on linkers, the order of the positions; unused ones are H or OH. Square brackets hold non-standard residues; d marks the D form. Peptide text beside a SMILES is read from it. ξ: configuration not given here. X4 = O=C(C1CC2(c3ccc(O)cc3)c3ccccc3NC2N1[*:1])[*:2]; ξW = NC(Cc1c[nH]c2ccccc12)C(=O)O; ξY = NC(Cc1ccc(O)cc1)C(=O)O
Columns and labels:
[1] = SW1088 Cancer Cell Toxicity qHTS against the NCATS CANVASS Library (AID 1347350); also: nearly all actives have a fitted effect of over 75% in size; also: potency is read from the fitted curve at half-maximal effect
Summary of the method: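 Toxicity is measured over 72 h of compound exposure at 37 degrees C under 5% CO2. Each well holds 1000 cells, pre-incubated for 4 hours before dosing across an 11-point range. CellTiter-Glo luminescence gives viability.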

[2] = HEK-293 Cancer Cell Toxicity qHTS against the NCATS CANVASS Library (AID 1347355); also: nearly all actives have a fitted effect of over 65% in size; also: potency is read from the fitted curve at half-maximal effect; as to outcome: series mostly up to about 46 µM
Summary of the method: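 Toxicity was measured as CellTiter-Glo luminescence after 72 h exposure to an 11-point compound series. Compound was added to 1000 cells/well 4 h after seeding.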

[3] = HPAF-II 12hr Apoptosis Induction qHTS against the NCATS CANVASS Library (AID 1347358)
Summary of the method: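 Caspase-3/7 activation by DEVD-substrate luminescence (Caspase-Glo 3/7, 15 min, room temperature) after a 12-hour compound exposure in 11 concentrations, of HPAF-II pancreatic cells seeded at 500/well in DMEM with 10% FBS.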

[4] = SDT Cancer Cell Toxicity qHTS against the NCATS CANVASS Library (AID 1347365); also: nearly all actives have a fitted effect of over 60% in size; also: potency is read from the fitted curve at half-maximal effect
Summary of the method: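 Cytotoxicity taken from CellTiterGlo ATP luminescence after 72 hr at 37C, 5% CO2. Canine glioma line SDT, 500 cells/well, treated at 11 concentrations; bortezomib dose series as control.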

[5] = KB-3-1 Cancer Cell Toxicity qHTS against the NCATS CANVASS Library (AID 1347366); also: nearly all actives have a fitted effect of over 75% in size; also: potency is read from the fitted curve at half-maximal effect
Summary of the method: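 Luminescence from CellTiter-Glo (10 min, room temperature) measured KB-3-1 viability after 72 hr compound exposure at 37C. Cells were seeded at 500/well and tested in an 11-point series.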

[6] = G06 Cancer Cell Toxicity qHTS against the NCATS CANVASS Library (AID 1347368); also: nearly all actives have a fitted effect of over 60% in size; also: potency is read from the fitted curve at half-maximal effect
Summary of the method: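 Viability measured by CellTiterGlo ATP luminescence after 72 hr at 37C, 5% CO2. Canine G06 glioma cells plated at 500/well. Compounds tested as 11-point qHTS titrations.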

[7] = qHTS for ATAD5 Antagonist screened against the NCATS CANVASS Library (AID 1347370); also: nearly all actives have a fitted effect of over 65% in size; also: potency is read from the fitted curve at half-maximal effect
Summary of the method: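 Compounds (11-point) co-dosed with 10 µM 5-FUrd for 16 h at 37 °C onto HEK293T-ATAD5 luciferase reporter cells. Viability measured by CellTiter-Fluor fluorescence, then ATAD5 reporter signal by luminescence.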

[8] = biological target: Nuclear receptor subfamily 1 group I member 3 (Homo sapiens) (UniProt Q14994); assay: qHTS for Constitutive Androstane Receptor (CAR) Antagonist screened against the NCATS CANVASS Library (AID 1347372); also: potency is read from the fitted curve at half-maximal effect
Chain of Nuclear receptor subfamily 1 group I member 3 (Homo sapiens) (Q14994 whole entry, looked up): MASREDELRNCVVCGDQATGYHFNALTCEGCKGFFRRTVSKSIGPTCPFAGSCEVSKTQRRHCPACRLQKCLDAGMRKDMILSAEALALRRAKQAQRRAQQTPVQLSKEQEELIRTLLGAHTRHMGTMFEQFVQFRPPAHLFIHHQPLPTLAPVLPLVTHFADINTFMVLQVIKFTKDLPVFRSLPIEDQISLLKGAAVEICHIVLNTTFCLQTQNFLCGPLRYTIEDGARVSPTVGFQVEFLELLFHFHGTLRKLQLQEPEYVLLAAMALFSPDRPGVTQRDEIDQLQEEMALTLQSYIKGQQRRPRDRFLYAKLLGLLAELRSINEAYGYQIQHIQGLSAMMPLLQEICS
Summary of the method: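 Antagonist mode: compound added alongside 50 nM CITCO to HepG2-hCAR-CYP2B6 reporter cells, 24hr at 37C. Viability by CellTiter-Fluor fluorescence, then CAR-driven luciferase by ONE-Glo luminescence.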

[9] = biological target: Nuclear receptor subfamily 1 group I member 3 (Homo sapiens) (UniProt Q14994); assay: qHTS for Constitutive Androstane Receptor (CAR) Agonist screened against the NCATS CANVASS Library (AID 1347373);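 also: every well also contained 1.5 µM PK11195 alongside the test compound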
Summary of the method: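 Agonist mode with 1.5uM PK11195 present: compounds for 24hr on HepG2-hCAR-CYP2B6 cells. CellTiter-Fluor fluorescence (ex 405, em 540 nm) gives viability; ONE-Glo luminescence reports CAR activation.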

[10] = qHTS for Hypoxia signaling pathway (HIF-1) antagonists against the NCATS CANVASS Library (AID 1347374); also: nearly all actives have a fitted effect of over 60% in size; also: potency is read from the fitted curve at half-maximal effect
Summary of the method: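 Antagonism scored as loss of CoCl2-driven (60 uM stock added) HRE beta-lactamase signal, read by CCF4 FRET at 460/530 nm. Compounds were tested in an 11-point series on ME-180 reporter cells for 17 hrs at 37C, with parallel CellTiter-Glo cytotoxicity.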

[11] = 10-beta competent E. coli microbial cell viability qHTS against the NCATS CANVASS Library (AID 1347376); also: series mostly up to about 46 µM
Summary of the method: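 Read-out: BacTiter-Glo ATP luminescence, taken 20 min after reagent addition. Beforehand, 10-beta competent E. coli at 0.2 OD had been incubated overnight at 37C with compounds at 11 concentrations.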

[12] = qHTS for H2AX Agonists against the NCATS CANVASS Library (AID 1347378);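 also: phospho-H2AX S139 level in CHO-K1 lysates by TR-FRET emission ratio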; also: potency is read from the fitted curve at half-maximal effect
Summary of the method: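 CHO-K1, 1000 cells/well, o/n 37C; cpd several conc, 3 hr 37C, 0.76% DMSO; lyse 30 min RT; cryptate anti-pH2AX(S139) + d2 anti-H2AX, 24 hr RT; HTRF 665/620.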

[13] = Cytotoxicity qHTS for assessment of Hepg2 cells membrane integrity screened against the NCATS CANVASS Library (AID 1347387)
Summary of the method: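 Membrane damage quantified as fluorescent LDH-release signal (ex 560, em 590 nm) in HepG2 cells treated 5 hr at 37C. qHTS format, 11 concentrations spanning 0.59 nM - 46 uM final, cells plated at 2000 per well the night before.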

[14] = qHTS for Activators of p53 Stress Response Pathway screened against the NCATS CANVASS Library (AID 1347388)
Summary of the method: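 Beta-lactamase reporter driven by p53 response elements in HCT-116 cells, read as the 460 nm/530 nm emission ratio after CCF4 loading, following 16 h of exposure to an 11-point series. Cell viability was measured in the same wells by CellTiter-Glo luminescence.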

[15] = qHTS assay for small molecule disruptors of mitochondrial membrane potential screened against the NCATS CANVASS Library (AID 1347389); also: nearly all actives have a fitted effect of over 60% in size; also: potency is read from the fitted curve at half-maximal effect
Summary of the method: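 Mitochondrial membrane potential in HepG2: 1 h compound treatment (11-point concentration series), 30 min m-MPI dye at 37C, then dual fluorescence of J-aggregates (ex 540/em 590) and monomers (ex 490/em 535); lower red/green ratio indicates depolarization.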

[16] = Secretion counterscreen for inhibitors of the SERCaMP assay screened against the NCATS CANVASS Library (AID 1347390);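 also: light from luciferase secreted into medium read as a measure of general secretion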; also: potency is read from the fitted curve at half-maximal effect
Summary of the method: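 SH-SY5Y-GLuc STOP cells; 4 h attach; cpds 0.001 - 77 uM (qHTS, 11 pts), 20 h 37C/5% CO2; coelenterazine in glow buffer; luminescence, 5 s exposure.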

[17] = qHTS for activators of dead-cell proteases activity screened against the NCATS CANVASS Library (AID 1347392);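 also: luminescence from protease leaking out of membrane-damaged cells cleaving impermeant substrate; rising signal means more cytotoxicity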; also: potency is read from the fitted curve at half-maximal effect
Summary of the method: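 Luminescent dead-cell protease readout (AAF-aminoluciferin, 15 min, room temperature) after 5 h compound treatment of HepG2 cells (2000/well, pre-attached 18 h). Eleven concentrations.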

[18] = qHTS for inhibitors of ER calcium dysfunction: SERCaMP assay screened against the NCATS CANVASS Library (AID 1347393); also: nearly all actives have a fitted effect of over 40% in size; also: potency is read from the fitted curve at half-maximal effect
Summary of the method: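 Thapsigargin-induced ER calcium depletion drives GLuc-SERCaMP secretion from SH-SY5Y cells; compounds given 16 h beforehand were scored by lowered coelenterazine luminescence after 4 h challenge.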

[19] = Viability qHTS for inhibitors of the SERCaMP assay screened against the NCATS CANVASS Library (AID 1347400); also: nearly all actives have a fitted effect of over 70% in size; also: potency is read from the fitted curve at half-maximal effect
Summary of the method: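 CellTiter-Glo luminescence measured cytotoxicity after 48 h at 37C of compound treatment (11-point series). Cells were SH-SY5Y-GLuc SERCaMP MJH297 derivatives, seeded at 1000 per well 4 h beforehand.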

[20] = Redox Reaction Profiling qHTS: Assay Interference Panel against the NCATS CANVASS Library (AID 1347401)
Summary of the method: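 Redox-cycling liability assessed as DTT-driven conversion of resazurin (5 uM, with 200 uM DTT, HEPES pH 7.3) to fluorescent resorufin. Fluorescence at 525/598 nm measured initially and after 15 min dark incubation.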

Row | SMILES | Potency [1] | Potency [2] | Potency [3] | Potency [4] | Potency [5] | Potency [6] | Potency [7] | Potency [8] | outcome [9] | Potency [10] | outcome [11] | Potency [12] | outcome [13] | Potency [14] | Potency [15] | Potency [16] | Potency [17] | Potency [18] | Potency [19] | Potency [20]
1 | CS/C=C/C(N)=O | inactive | inactive | inactive | inactive | inactive | inactive | inactive | inactive | inactive | inactive | inactive | inactive | inactive | inactive | inactive | inactive | inactive | inactive | inactive | inactive
2 | COc1ccc2cc(NC(=O)C3=NO[C@H]4[C@H](O)C=C[C@@H](Cl)[C@@]4(O)C3)c(=O)oc2c1OC | inactive | inactive | inactive | – | inactive | 11.8 µM (active) | – | inactive | inactive | inactive | inactive | inactive | inactive | inactive | inactive | – | inactive | 15.3 µM (active) | inactive | inactive
3 | C[C@@]12C[C@@H](C[C@H]3C(=O)O[C@@H](c4ccoc4)[C@H](OC(=O)c4ccccc4)[C@@H]31)OC2=O | inactive | inactive | inactive | inactive | inactive | inactive | inactive | inactive | inactive | inactive | inactive | inactive | inactive | inactive | inactive | inactive | inactive | inactive | inactive | inactive
4 | CC1C(=O)C23CCC1C[C@@]21O[C@H]2C(C)(C)C=CC(=O)[C@@]23COC1=O (stereo partly specified) | inactive | inactive | inactive | inactive | inactive | inactive | inactive | inactive | inactive | inactive | inactive | inactive | inactive | inactive | inactive | inactive | inactive | inactive | inactive | inactive
5 | CC(=O)O[C@H]1CC[C@@]2(C)C(CC[C@]3(C)C2CC=C2C4CC(C)(C)CC[C@]4(C)CC[C@]23C)C1(C)C (stereo partly specified) | inactive | inactive | inactive | inactive | inactive | inactive | inactive | inactive | inactive | inactive | inactive | inactive | inactive | inactive | – | inactive | inactive | inactive | inactive | inactive
6 | OCc1ccc2ocnc2c1 | inactive | inactive | inactive | inactive | inactive | inactive | inactive | inactive | inactive | inactive | inactive | inactive | inactive | inactive | inactive | inactive | inactive | inactive | inactive | inactive
7 | C[C@@]12CCC[C@@](C)(C(=O)O)[C@H]1C[C@@H](O)[C@]13C[C@H]4C[C@H](O[C@@]4(C)C1)[C@@H]23 | inactive | inactive | inactive | inactive | inactive | inactive | inactive | inactive | inactive | inactive | inactive | inactive | inactive | inactive | inactive | inactive | inactive | inactive | inactive | inactive
8 | O=Cc1ccc2n1C[C@@]1(C[C@H](O)[C@@H](CO)O1)OC2 | inactive | inactive | inactive | inactive | inactive | inactive | inactive | inactive | inactive | inactive | inactive | inactive | inactive | inactive | – | inactive | inactive | inactive | inactive | inactive
9 | C=CC(=C)CC[C@]1(C)[C@H]2C[C@H](OC(=O)C(C)CC)C=C3[C@H](OC(C)=O)O[C@H](OC(C)=O)[C@@]32[C@H](OC)C[C@@H]1C (stereo partly specified) | 0.769 µM (active) | 4.29 µM (active) | – | 8.55 µM (active) | 6.79 µM (active) | 6.05 µM (active) | 10.8 µM (active) | 12.1 µM (active) | inactive | 4.86 µM (active) | inactive | 19.9 µM (active) | – | – | 15.2 µM (active) | 3.96 µM (active) | 60.6 µM (active) | inactive | 2.21 µM (active) | inactive
10 | CC1(C)CCC[C@]2(C)[C@@H]1CC[C@@]13C[C@@H](CC[C@H]12)C(C)(O)C3 (stereo partly specified) | inactive | inactive | inactive | inactive | inactive | inactive | inactive | inactive | inactive | inactive | inactive | inactive | inactive | inactive | inactive | inactive | inactive | inactive | inactive | inactive
11 | CC[C@H](C)[C@H](NC(=O)C(Cc1ccc(O)cc1)NC(=O)C(Cc1c[nH]c2ccccc12)NC(=O)[C@H](C)N)C(=O)N1C(C(=O)NC(Cc2ccc(O)cc2)C(=O)O)CC2(c3ccc(O)cc3)c3ccccc3NC12 (stereo partly specified) (H-A[ξW][ξY]I[X4][ξY]-OH) | inactive | inactive | inactive | inactive | inactive | inactive | inactive | inactive | inactive | inactive | inactive | inactive | inactive | inactive | inactive | inactive | inactive | inactive | inactive | –
